# The panel holds about 83,000 compounds, 20% with a hit somewhere; the sample as a whole holds those more often.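 Values shown are percent growth following 48 h exposure of cells in 96-well plates to a single concentration of compound; below 10 was considered active.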 Unmarked numbers belong to inactive results. The source made the active and inactive calls.
# Assays:
# Assay in all cases: NCI-60 one-dose screen, 48 h (100 = growth as untreated, 0 = no growth, -100 = all killed)
# Conditions in all cases: 10 µM unless noted
# [1] = test system: T-47D breast
# [2] = test system: BT-549 breast
# [3] = test system: MDA-MB-435 melanoma
# [4] = test system: SW-620 colon
# [5] = test system: MCF7 breast
# [6] = test system: KM12 colon
# [7] = test system: HCT-116 colon
# [8] = test system: HCC-2998 colon
SMILES,growth [1],growth [2],growth [3],growth [4],growth [5],growth [6],growth [7],growth [8]
OC(COc1ccccc1Cl)COc1ccccc1Cl,97.1%,86.6%,94.8%,97.9%,94.8%,99.2%,–,–
c1ccc(-c2nc([P+](c3ccccc3)(c3ccccc3)c3ccccc3)c(N3CCOCC3)o2)cc1,-3.03% (active),-5.41% (active),–,14.4%,2.94% (active),-1.22% (active),2.08% (active),26.5%
N#C/C(=C/C=C/c1cccc(Cl)c1)S(=O)c1ccccc1 (stereo not drawn),-47.2% (active),-69.3% (active),-35.4% (active),-58.9% (active),-52.5% (active),-47.7% (active),–,-88.7% (active)
O=C(Nc1cccc2c(O)c(N=Nc3ccc(S(=O)(=O)Nc4nccs4)cc3)cc(N=Nc3ccc(S(=O)(=O)Nc4nccs4)cc3)c12)C(Cl)Cl,88.3%,87.3%,106%,42%,57.8%,59%,–,107%
CC(C)C(NC(=O)C1(NC(=O)OCc2ccccc2)CCCC1)C(=O)O (stereo not drawn),103%,83.7%,109%,96.9%,105%,111%,–,–
O=C(O)CN1C(=O)CCC1=O,90.4%,103%,102%,114%,92%,104%,–,110%
Cc1c(Cl)cc(-n2c(=O)c3ccccc3c3ccccc3c2=O)cc1Cl,93.9%,89.8%,104%,109%,98%,111%,–,95.5%
COc1cc(/C=C/C(=O)c2cccc(-n3cc(-c4ccccc4)[nH]c3=O)c2)ccc1O,62.9%,43.9%,58.5%,4.95% (active),16.5%,15%,–,78.9%
COc1ccc2occ(C3=C(c4c[nH]c5ccccc45)C(=O)N(O)C3=O)c2c1,76.1%,84.2%,96.3%,89.2%,82.5%,91.1%,–,112%
CCc1ccccc1-n1c(-c2ccc(Cl)cc2)cc(-c2ccc(Cl)cc2)c(C#N)c1=O,78.6%,93.7%,–,88.9%,61.7%,82.9%,69.8%,101%
COc1ccc(CNC(=O)C(O)C(Cc2ccccc2)NC(=O)c2[nH]c3ccccc3c(=O)c2C)cc1OC (stereo not drawn),97.8%,104%,–,113%,99.7%,105%,106%,117%
COC(=O)[C@]12CC[C@@H](C)[C@H](C)[C@@H]1C1=CC[C@@H]3[C@@]4(C)C(C=O)=C[C@@](C)(CO)[C@@H]4[C@H](O)C[C@@]3(C)[C@]1(C)CC2,-19.8% (active),-15.6% (active),-16% (active),-1.77% (active),3.73% (active),1.71% (active),–,-79.2% (active)
CN1CCN(CCCOc2ccc3nc(Nc4ccc(F)c(F)c4)ccc3c2)CC1,14.6%,79.9%,–,-32.2% (active),11.8%,11.8%,5.76% (active),-24.6% (active)
COc1ccc(CN2C(=O)C(Cl)=C(Nc3cccc(C(F)(F)F)c3)C2=O)cc1,60.8%,26.3%,25.5%,28.8%,29.5%,70.2%,–,53.2%
COc1ccc2oc3c(C)c4c(c(C)c3c2c1)C(=O)N(Cc1ccccc1)C4=O,95%,96.1%,99.2%,78.3%,95.5%,97.4%,–,102%
COc1ccc2[nH]c(O)c(C(=Nc3ccc(N(C)C(=O)CN4CCN(C)CC4)cc3)c3ccccc3)c2c1,53.4%,35.8%,–,16.8%,29%,18.2%,11.1%,34.3%
COc1cc(C2CC(c3ccc(Nc4ccnc5cc(Cl)ccc45)cc3)=NN2C=O)cc(OC)c1OC (stereo not drawn),83.2%,37%,30.5%,84%,46.3%,68%,–,–
Cc1c(C)c2c(c(C)c1OCC(=O)O)CC[C@@](C)(CCC[C@@H](C)CCC[C@@H](C)CCCC(C)C)O2,23.6% [50 µM],-4.37% [50 µM] (active),15% [50 µM],-41.8% [50 µM] (active),15.6% [50 µM],-73.8% [50 µM] (active),–,-3.58% [50 µM] (active)
